PubChem BioAssay (NCI)
Compounds without any hit were thinned out: in the full panel of roughly 83,000, 20% have a hit.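 Note: values are percent growth. 100 is the growth of untreated cells, values between 100 and 0 indicate rising inhibition; between -100 and 0 indicates cell death.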 A number with no mark means an inactive call. The source made the active and inactive calls. How the source made its calls: active means growth percent below 10; inactive means the rest.

How the values were obtained:
Assay in all cases: NCI-60 one-dose screen, 48 h (100 = growth as untreated, 0 = no growth, -100 = all killed)
Details in all cases: 10 µM unless noted
SK-MEL-2 melanoma = test system: SK-MEL-2 melanoma
EKVX NSCLC = test system: EKVX NSCLC
SN12C renal = test system: SN12C renal
UO-31 renal = test system: UO-31 renal
TK-10 renal = test system: TK-10 renal
ACHN renal = test system: ACHN renal
CAKI-1 renal = test system: CAKI-1 renal
A498 renal = test system: A498 renal
CCRF-CEM leukemia = test system: CCRF-CEM leukemia
MOLT-4 leukemia = test system: MOLT-4 leukemia

Row | SMILES | growth (SK-MEL-2 melanoma) | growth (EKVX NSCLC) | growth (SN12C renal) | growth (UO-31 renal) | growth (TK-10 renal) | growth (ACHN renal) | growth (CAKI-1 renal) | growth (A498 renal) | growth (CCRF-CEM leukemia) | growth (MOLT-4 leukemia)
1 | O=S1SC(c2ccccc2)=NN1c1cc(F)cc(F)c1 (stereo unspecified) | 68.1% | 38% | 33.1% | 22.7% | 85.8% | 51.5% | 52.4% | 12.7% | 18.8% | 17.5%
2 | O=[N+]([O-])c1ccc(NC(=S)NNC(=S)Nc2ccc(Br)cc2)cc1 | 105% | 83.5% | 88.3% | 70% | 127% | 70.8% | 75.6% | 82.5% | 89.1% | 74.9%
3 | COc1ccc(C2CC(c3cccc(OCCCCOc4cccc(C5=NOC(c6ccc(OC)cc6)C5)c4)c3)=NO2)cc1 (stereo unspecified) | 103% | 102% | 95.3% | 79% | 104% | 104% | 89% | 111% | 72.8% | 92.2%
4 | N#Cc1c(-c2cccs2)cc(-c2cnccn2)nc1SCC(=O)N/N=C/c1cccs1 | 78.5% | 59% | 52.1% | 89.1% | 65.1% | 49.8% | 30% | 25.5% | 90.6% | 85.2%
5 | Cn1c2nc3ccccc3c-2cc2ccccc21 | 105% | 42.5% | 33.7% | 13.9% | 103% | 21.2% | 18.9% | 21.3% | 50.8% | 21.5%
6 | CCOC(=O)c1ccc(NC2=C(Cl)C(=O)c3nc(C)ccc3C2=O)cc1 | 78.2% | 68.4% | 75.8% | 2.37% (active) | 99.4% | -9.88% (active) | 75.4% | 68.3% | 6.88% (active) | 16.3%
7 | CCN(CC)CCOc1ccc(C(=C(C)Cc2ccc(OC)cc2)c2ccc(OCCN(CC)CC)cc2)cc1 | 116% | 84% | 86.1% | 68.3% | 111% | 46.7% | 69.8% | 85.7% | 3.83% (active) | 3.61% (active)
8 | O=C1C(SCc2ccccc2)=C(Cl)CN1c1ccc(Cl)cc1 | 79.9% | 106% | 100% | -88.1% (active) | 111% | 98.1% | 90.7% | 114% | 70.8% | 68%
9 | Cn1ncc2c(C(=O)c3ccc(F)cc3)nc(C(C)(C)C)nc21 | 103% | 98.9% | 96.2% | 93.9% | 82% | 99.1% | 89.5% | 58.4% | 103% | 92.6%
10 | Fc1cc(F)cc(NNC(=S)c2ccccc2)c1 | 76% | 39.7% | 9.96% (active) | 26.4% | 92.3% | 55.4% | 56.2% | 14.4% | 24.2% | 25.1%
11 | CCc1nnc(NC(=O)c2cc(-c3ccc(Cl)cc3Cl)oc2C)s1 | 108% | 99.4% | 83.7% | 85.1% | 114% | 50.9% | 80.9% | 97.4% | 97.6% | 99.3%
12 | NC(=O)n1c(=O)n(-c2cccc(C(F)(F)F)c2)c(=O)c2cc(-c3ccc(F)cc3F)ccc21 | -20.1% (active) | -0.656% (active) | 1.52% (active) | 4.54% (active) | 8.59% (active) | -3.85% (active) | -21.6% (active) | -26.4% (active) | 9.98% (active) | 0.274% (active)
13 | CCOC(=O)c1cccc(NC2=C(Cl)C(=O)C(C)=C(C)C2=O)c1 | 104% | 74.4% | 94.8% | 96.7% | 129% | 106% | 89.4% | 89.1% | 13.9% | 5.67% (active)
14 | COc1cc(OC)cc(-c2cc(-c3c[nH]c4ccccc34)nc(-c3c[nH]c4ccccc34)c2C#N)c1 | 88.4% | 91.5% | 95.1% | 71.3% | 124% | 97.2% |  | 96.7% | 97.2% | 98.6%
15 | COc1ccc(C(=O)c2c(N)c(C#N)cn2-c2ccc(Cl)cc2Cl)cc1 | 97% | 93.6% | 100% | 84.5% | 105% | 98.1% | 91.7% | 109% | 101% | 90.7%
16 | O=C(CSc1nc2ccccc2c(=O)n1-c1ccccc1)N/N=C/c1ccc(Oc2ccc(Cl)cc2)cc1 | 86.9% | 59% | 26.9% | 81.2% | 104% | 74.5% |  | 65.7% | 50.4% | 58.7%
17 | CCN(CC)c1ccc(/C=N/NC(=O)c2ccc(S(N)(=O)=O)cc2)cc1 | 38.7% | 23.6% | 35.9% | 13.3% | 42.9% | 14.6% |  | 44.3% | 15.4% | 14.2%
18 | COC(=O)CCCNCCCn1ccc2cc(NCc3cccc(-c4ccccc4)c3C)ccc21 | 95.6% | 73.6% | 73.4% | 54.5% | 115% | 77.8% |  | 16.4% | 33.8% | 49.5%
19 | NS(=O)(=O)c1nnc(/N=C/c2c(O)[nH]c3ccccc23)s1 | 114% | 84.2% | 101% | 72.5% | 142% | 93.7% |  | 107% | 106% | 126%
20 | Cc1ccc(S(=O)(=O)c2nc(-c3ccc(F)cc3)oc2S(C)(=O)=O)cc1 | 86.3% | 91.8% | 67.4% | 54.1% | 93.1% | -91.8% (active) |  | 102% | -14.8% (active) | 2.92% (active)
21 | Oc1[nH]c2ccc(Cl)cc2c1N=Nc1nc(N=Nc2c(O)[nH]c3ccc(Cl)cc23)nc(N2CCCCC2)n1 | 86.7% | 50.8% | 42.5% | 86.7% | 121% | 88.6% |  | 94.2% | 9.81% (active) | 22.1%
22 | NS(=O)(=O)c1cccc(Nc2nc(SCC(=O)c3ccc(Cl)cc3)nc3c2CCC3)c1 | 98% | 97.7% | 98% | 90.9% | 119% | 92.4% |  | 79.4% | 98.3% | 105%
23 | CC(C)=CCC[C@](C)(O)[C@H]1CC[C@]2(C)[C@@H]1CC[C@@H]1[C@@]3(C)CC[C@H](N)C(C)(C)[C@@H]3CC[C@]12C | 109% | 73.4% | 96.1% | 77.1% | 127% | 91.7% |  | 106% | 0.154% (active) | 4.46% (active)
24 | COc1cc2cc(Oc3ccc(NC(=O)Nc4ccc(F)c(C(F)(F)F)c4)cc3)c(C)nc2cc1OCCN(C)C | 115% | 97.6% | 96.4% | 86.6% | 106% | 106% |  | 93.6% | 15.8% | 89.5%
25 | O=C(CSc1nc2ccccc2c(=O)n1-c1ccc(Cl)cc1)N/N=C/c1ccc(Oc2ccc(Cl)cc2)cc1 | 54.3% | 40.8% | 45.3% | 93.1% | 39.7% | 63.5% |  | -42.3% (active) | -2.67% (active) | -25.1% (active)
26 | Cc1ccc(NC2=C(Cl)C(=O)c3nc(C)ccc3C2=O)c(C)c1 | 4.04% (active) | 49.1% | -69.1% (active) | -13% (active) | 126% | -24.7% (active) |  | 60.5% | 1.19% (active) | 1.38% (active)
27 | Fc1cccc(Cl)c1/C=N/Nc1nc(N/N=C/c2c(F)cccc2Cl)nc(N2CCCCC2)n1 | -25.8% (active) | 13.8% | 23.2% | 9.02% (active) | 27.2% | 4.21% (active) |  | 52.8% | 22.3% | 13.7%
28 | COc1ccc(-c2cc(-c3ccc(N(C)C)cc3)n3c(n2)nc2ccccc23)cc1 | -3.8% (active) | 56.5% | 64.7% | 35.2% | 40.9% | 63.7% |  | 51.8% | 24% | 13.8%
